Experimental data reported in the OligoGym collection.

The sequences below were run against ERCC8 (assay: pooled miR-30 sensor sort-seq; sequence = guide strand). Conditions: shRNA.
Also: reference of the scale not given here.

Sequence | sensor-assay potency score (higher = more potent)
TCTACTGTCAGCACTTGCTGTT | 0.468
TTCGATTATCTGTACCAACAGT | -0.994
TCTAGTACCAACTGCTACCAAA | -1.28
TTCTTTCAACATCTCTGTCTTT | -0.331
ATTATCTGTACCAACAGTGAGG | -0.965
TTGACTAAATAAACTATACAGA | -1.03
TTTAATTGTGATTTTGTTGTAG | 0.555
TTACTCTACTGTCAGCACTTGC | -0.793
TCACACCATCTGAACCACCTGA | 0.0366
TCTGTCTTTATTTAATTCCAGT | -1.2
TATTTCTTGTCTGTGACCCTGT | 1.1
TAATCAAACATCCTGATGCTCT | -0.532

The sequences below were run against ERG in the same assay as above. Conditions: shRNA.

Sequence | sensor-assay potency score (higher = more potent)
TTTCTAGCATGCATTAACCGTG | -0.322
TAAGACTTCAGTAACTCCCTCC | 0.34
TTCTTGTCATAGTAGTAACGGA | -1.05
TAAAATGGCATTATAAACGGTA | -0.0295
TAAGACTTCATGCTTCTACATA | -1.33
TGCTTCTACATACACTGTCTTT | -1.13
TTTCTTTGGCACTTTGTCCTTA | 0.442
TTCTTTGGCACTTTGTCCTTAA | -0.383
TATTCGTGACATTTTTAGCATC | -1.17
TAAATCTGTGTTTCTAGCATGC | 0.0224
TACATTTCTTAAGACCACTTTC | -0.508
TTCTCCTCCATGTAGCTGCCGT | -0.46
TAGCATGCATTAACCGTGGAGA | -0.638
TTACATTCCATTTTGATGGTGA | 0.928
TTCTGTAGTAAGACTTCAGTAA | 0.212
TTATCGTAGTTCATGTTGGGTT | -0.512
TATTGCTTTAGTTTCATCCCAG | -0.25
TGGAAGTCGAACTTGTAGGCGT | 0.335
TTGAGACAGCCAATCCTGCTGA | 0.276
TCTTGTCATAGTAGTAACGGAG | -1.01
TTCTAGCATGCATTAACCGTGG | -0.659
TCATCTTGGAAGTCTGTCCATA | -0.884
TAACAAGATGTTGACGTCTGGA | 0.51
TTTTGATTCATGTTCTCCGATA | -0.485

Each sequence was assayed against ERICH1 in the same assay as above. Conditions: shRNA.

Sequence | sensor-assay potency score (higher = more potent)
TATACATTTAACTTAACAGAAT | -1.58
TCTCTCAGTATCTTGCAGGAGC | -0.55
TTAACTTAACAGAATGTCCATT | -0.597
TTATGCTTCCTAATTCTTCTTC | 0.311
